# Source: PMC7862700, “An all-to-all approach to the identification of sequence-specific readers for epigenetic DNA modifications on cytosine”
# What was measured:
# Assay in all cases: DAPPL (digital affinity profiling via proximity ligation, sequencing); 10 mM Tris-HCl pH 7.5, 50 mM NaCl, 1 mM DTT, 4% glycerol, room temperature, 30 min; GST-TFs on glutathione beads, 16-mer random dsDNA library, 0.1% formaldehyde crosslink after washing; high values mean tight binding
# Conditions in all cases: protein: recombinant; tags: N-terminal GST; dsDNA, one strand shown
# FLI1 = target: T1, FLI1 (Homo sapiens, UniProt Q01543 1-452)
# T1 sequence: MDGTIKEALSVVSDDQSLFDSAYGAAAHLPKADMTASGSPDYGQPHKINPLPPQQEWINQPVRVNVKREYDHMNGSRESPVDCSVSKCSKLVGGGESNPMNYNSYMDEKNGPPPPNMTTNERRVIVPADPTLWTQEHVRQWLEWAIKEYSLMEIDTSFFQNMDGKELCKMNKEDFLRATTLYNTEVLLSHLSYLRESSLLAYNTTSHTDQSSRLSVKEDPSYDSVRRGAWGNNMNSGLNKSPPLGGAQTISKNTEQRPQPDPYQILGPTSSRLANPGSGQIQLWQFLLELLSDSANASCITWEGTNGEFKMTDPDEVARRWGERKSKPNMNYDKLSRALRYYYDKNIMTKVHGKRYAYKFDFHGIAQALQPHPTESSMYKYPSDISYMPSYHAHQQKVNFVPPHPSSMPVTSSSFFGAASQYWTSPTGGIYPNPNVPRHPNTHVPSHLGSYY
# Method in brief: (§1)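 Pools were built from human transcription factors expressed in yeast as GST fusions, captured on glutathione beads and DNA-barcoded, along with a tag-only sample. Incubation with 200 nmole of a 16-mer random double-stranded DNA library lasted 30 min at room temperature in Tris/NaCl/DTT/glycerol buffer, and was followed by washing, 0.1% formaldehyde crosslinking, proximity ligation, PCR amplification and Illumina NextSeq500 sequencing. Binding signal is the quotient of each hexamer's read frequency for a factor and its frequency for the tag-only sample.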
# ELK1 = target: T2, ELK1 (Homo sapiens, UniProt P19419 1-428)
# T2 sequence: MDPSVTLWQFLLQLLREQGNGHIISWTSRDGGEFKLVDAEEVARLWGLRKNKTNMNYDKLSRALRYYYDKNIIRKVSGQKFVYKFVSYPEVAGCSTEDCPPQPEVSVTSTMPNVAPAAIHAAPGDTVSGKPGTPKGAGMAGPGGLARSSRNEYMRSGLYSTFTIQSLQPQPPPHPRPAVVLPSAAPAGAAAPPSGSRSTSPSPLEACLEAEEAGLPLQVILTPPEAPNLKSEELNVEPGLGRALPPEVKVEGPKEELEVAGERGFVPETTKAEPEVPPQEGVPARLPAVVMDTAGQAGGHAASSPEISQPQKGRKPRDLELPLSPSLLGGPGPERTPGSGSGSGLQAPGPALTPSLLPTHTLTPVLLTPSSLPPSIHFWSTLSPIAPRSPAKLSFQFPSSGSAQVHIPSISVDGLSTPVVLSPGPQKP
# Method in brief: as §1
# GABPA = target: T3, GABPA (Homo sapiens, UniProt Q06546 1-454)
# T3 sequence: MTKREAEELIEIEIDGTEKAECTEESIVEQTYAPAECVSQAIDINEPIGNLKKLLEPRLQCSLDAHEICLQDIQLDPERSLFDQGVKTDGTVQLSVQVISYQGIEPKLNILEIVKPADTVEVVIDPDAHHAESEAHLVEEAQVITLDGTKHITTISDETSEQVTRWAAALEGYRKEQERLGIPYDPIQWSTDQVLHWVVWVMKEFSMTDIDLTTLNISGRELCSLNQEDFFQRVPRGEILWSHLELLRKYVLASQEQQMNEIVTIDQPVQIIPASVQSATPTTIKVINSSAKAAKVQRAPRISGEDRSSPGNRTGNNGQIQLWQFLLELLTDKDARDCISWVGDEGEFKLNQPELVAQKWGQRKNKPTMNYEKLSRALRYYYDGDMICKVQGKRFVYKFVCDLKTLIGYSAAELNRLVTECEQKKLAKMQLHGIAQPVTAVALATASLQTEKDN
# Method in brief: as §1
# ERG = target: T4, ERG (Homo sapiens, UniProt P11308 1-479)
# T4 sequence: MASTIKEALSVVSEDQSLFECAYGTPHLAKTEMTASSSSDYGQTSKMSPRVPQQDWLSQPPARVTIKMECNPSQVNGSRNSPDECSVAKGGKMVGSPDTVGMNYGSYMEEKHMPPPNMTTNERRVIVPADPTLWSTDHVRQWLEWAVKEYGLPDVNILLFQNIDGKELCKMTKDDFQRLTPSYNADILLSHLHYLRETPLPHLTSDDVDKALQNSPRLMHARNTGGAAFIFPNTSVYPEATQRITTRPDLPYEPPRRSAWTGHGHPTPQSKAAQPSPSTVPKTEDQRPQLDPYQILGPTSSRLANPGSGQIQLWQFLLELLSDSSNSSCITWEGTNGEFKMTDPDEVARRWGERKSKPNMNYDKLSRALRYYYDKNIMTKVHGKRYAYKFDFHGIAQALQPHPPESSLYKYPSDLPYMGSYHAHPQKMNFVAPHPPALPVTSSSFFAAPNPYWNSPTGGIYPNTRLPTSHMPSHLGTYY
# Method in brief: as §1
# ELF1 = ELF1 (Homo sapiens, UniProt P32519 1-619)
# Method in brief: as §1
# EHF = target: T5, EHF (Homo sapiens, UniProt Q9NZC4 1-300)
# T5 sequence: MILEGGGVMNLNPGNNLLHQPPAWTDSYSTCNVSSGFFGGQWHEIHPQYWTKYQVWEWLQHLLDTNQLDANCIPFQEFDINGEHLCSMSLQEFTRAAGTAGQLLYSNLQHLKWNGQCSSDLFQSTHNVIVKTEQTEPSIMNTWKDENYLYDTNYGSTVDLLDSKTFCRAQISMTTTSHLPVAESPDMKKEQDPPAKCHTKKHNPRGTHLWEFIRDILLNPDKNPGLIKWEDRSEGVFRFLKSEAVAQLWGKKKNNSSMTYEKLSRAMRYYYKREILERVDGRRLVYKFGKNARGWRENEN
# Method in brief: as §1
# SPI1 = SPI1 (Homo sapiens, UniProt P17947 1-270)
# Method in brief: as §1
# SPIB = SPIB (Homo sapiens, UniProt Q01892 1-262)
# Method in brief: as §1
# ELK3 = target: T6, ELK3 (Homo sapiens, UniProt P41970 1-407)
# T6 sequence: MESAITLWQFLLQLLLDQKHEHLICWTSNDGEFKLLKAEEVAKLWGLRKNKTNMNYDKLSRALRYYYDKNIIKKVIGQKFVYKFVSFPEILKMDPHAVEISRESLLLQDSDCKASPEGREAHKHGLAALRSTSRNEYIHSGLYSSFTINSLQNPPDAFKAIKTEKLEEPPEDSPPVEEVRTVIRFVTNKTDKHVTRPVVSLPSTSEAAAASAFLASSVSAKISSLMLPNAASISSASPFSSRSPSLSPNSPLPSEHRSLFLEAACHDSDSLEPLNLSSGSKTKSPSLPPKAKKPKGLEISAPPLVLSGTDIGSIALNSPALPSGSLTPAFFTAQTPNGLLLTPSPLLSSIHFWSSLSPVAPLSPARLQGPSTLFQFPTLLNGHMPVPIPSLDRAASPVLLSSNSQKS
# Method in brief: as §1
# Sequence of ELF1 (P32519 whole entry): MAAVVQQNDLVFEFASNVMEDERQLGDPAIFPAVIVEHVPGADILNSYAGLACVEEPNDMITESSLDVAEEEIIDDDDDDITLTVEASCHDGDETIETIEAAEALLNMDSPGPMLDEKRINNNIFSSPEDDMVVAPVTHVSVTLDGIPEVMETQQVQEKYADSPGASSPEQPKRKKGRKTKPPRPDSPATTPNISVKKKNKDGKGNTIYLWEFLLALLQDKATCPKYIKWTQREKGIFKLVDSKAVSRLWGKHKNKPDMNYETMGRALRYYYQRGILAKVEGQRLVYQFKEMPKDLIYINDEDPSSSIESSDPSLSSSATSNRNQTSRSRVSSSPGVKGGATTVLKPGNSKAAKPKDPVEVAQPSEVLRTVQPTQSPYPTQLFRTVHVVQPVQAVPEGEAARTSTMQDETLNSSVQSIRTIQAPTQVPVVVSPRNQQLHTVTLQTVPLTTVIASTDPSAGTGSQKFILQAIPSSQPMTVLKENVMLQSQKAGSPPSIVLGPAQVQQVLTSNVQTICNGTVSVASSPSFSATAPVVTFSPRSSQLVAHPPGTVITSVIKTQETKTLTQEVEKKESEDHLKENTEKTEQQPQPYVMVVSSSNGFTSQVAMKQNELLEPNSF
# Sequence of SPIB (Q01892 whole entry): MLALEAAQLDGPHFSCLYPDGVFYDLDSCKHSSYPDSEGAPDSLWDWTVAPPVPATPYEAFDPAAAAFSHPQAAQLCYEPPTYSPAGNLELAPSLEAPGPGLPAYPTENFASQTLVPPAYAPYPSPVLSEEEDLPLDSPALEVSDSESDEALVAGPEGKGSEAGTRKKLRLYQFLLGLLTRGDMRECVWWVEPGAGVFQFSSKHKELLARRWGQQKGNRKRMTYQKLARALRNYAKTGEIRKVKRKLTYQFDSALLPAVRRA
Sequence,binding signal (FLI1),binding signal (ELK1),binding signal (GABPA),binding signal (ERG),binding signal (ELF1),binding signal (EHF),binding signal (SPI1),binding signal (SPIB),binding signal (ELK3)
GTCCTC,"1.15 fold enrichment (6-mer frequency, TF over GST control)","1.22 fold enrichment (6-mer frequency, TF over GST control)","1.17 fold enrichment (6-mer frequency, TF over GST control)","1.21 fold enrichment (6-mer frequency, TF over GST control)","1.18 fold enrichment (6-mer frequency, TF over GST control)","1.28 fold enrichment (6-mer frequency, TF over GST control)","1.25 fold enrichment (6-mer frequency, TF over GST control)","1.21 fold enrichment (6-mer frequency, TF over GST control)","1.22 fold enrichment (6-mer frequency, TF over GST control)"
TAACGG,"1.1 fold enrichment (6-mer frequency, TF over GST control)","1.18 fold enrichment (6-mer frequency, TF over GST control)","1.03 fold enrichment (6-mer frequency, TF over GST control)","1.08 fold enrichment (6-mer frequency, TF over GST control)","1.03 fold enrichment (6-mer frequency, TF over GST control)","1.14 fold enrichment (6-mer frequency, TF over GST control)","1.21 fold enrichment (6-mer frequency, TF over GST control)","1.13 fold enrichment (6-mer frequency, TF over GST control)","1.03 fold enrichment (6-mer frequency, TF over GST control)"
GTTCCC,"1.36 fold enrichment (6-mer frequency, TF over GST control)","1.27 fold enrichment (6-mer frequency, TF over GST control)","1.33 fold enrichment (6-mer frequency, TF over GST control)","1.25 fold enrichment (6-mer frequency, TF over GST control)","1.28 fold enrichment (6-mer frequency, TF over GST control)","1.28 fold enrichment (6-mer frequency, TF over GST control)","1.71 fold enrichment (6-mer frequency, TF over GST control)","1.37 fold enrichment (6-mer frequency, TF over GST control)","1.23 fold enrichment (6-mer frequency, TF over GST control)"
GAATCC,"1.15 fold enrichment (6-mer frequency, TF over GST control)","1.09 fold enrichment (6-mer frequency, TF over GST control)","1.08 fold enrichment (6-mer frequency, TF over GST control)","1.18 fold enrichment (6-mer frequency, TF over GST control)","1.13 fold enrichment (6-mer frequency, TF over GST control)","1.14 fold enrichment (6-mer frequency, TF over GST control)","1.14 fold enrichment (6-mer frequency, TF over GST control)","1.11 fold enrichment (6-mer frequency, TF over GST control)","1.08 fold enrichment (6-mer frequency, TF over GST control)"
GTCTAA,"1.05 fold enrichment (6-mer frequency, TF over GST control)","1.03 fold enrichment (6-mer frequency, TF over GST control)","1.14 fold enrichment (6-mer frequency, TF over GST control)","1.09 fold enrichment (6-mer frequency, TF over GST control)","1.09 fold enrichment (6-mer frequency, TF over GST control)","1.02 fold enrichment (6-mer frequency, TF over GST control)","1.08 fold enrichment (6-mer frequency, TF over GST control)","1.09 fold enrichment (6-mer frequency, TF over GST control)","1.12 fold enrichment (6-mer frequency, TF over GST control)"
GGAAGC,"1.5 fold enrichment (6-mer frequency, TF over GST control)","1.64 fold enrichment (6-mer frequency, TF over GST control)","1.45 fold enrichment (6-mer frequency, TF over GST control)","1.85 fold enrichment (6-mer frequency, TF over GST control)","1.39 fold enrichment (6-mer frequency, TF over GST control)","1.68 fold enrichment (6-mer frequency, TF over GST control)","1.74 fold enrichment (6-mer frequency, TF over GST control)","1.63 fold enrichment (6-mer frequency, TF over GST control)","1.77 fold enrichment (6-mer frequency, TF over GST control)"
TGCATA,"1.08 fold enrichment (6-mer frequency, TF over GST control)","1.11 fold enrichment (6-mer frequency, TF over GST control)","1.13 fold enrichment (6-mer frequency, TF over GST control)","1.11 fold enrichment (6-mer frequency, TF over GST control)","1.06 fold enrichment (6-mer frequency, TF over GST control)","1.16 fold enrichment (6-mer frequency, TF over GST control)","1.15 fold enrichment (6-mer frequency, TF over GST control)","1.11 fold enrichment (6-mer frequency, TF over GST control)","1.15 fold enrichment (6-mer frequency, TF over GST control)"
ACATCA,"1.11 fold enrichment (6-mer frequency, TF over GST control)","1.12 fold enrichment (6-mer frequency, TF over GST control)","1.09 fold enrichment (6-mer frequency, TF over GST control)","1.14 fold enrichment (6-mer frequency, TF over GST control)","1.16 fold enrichment (6-mer frequency, TF over GST control)","1.23 fold enrichment (6-mer frequency, TF over GST control)","1.13 fold enrichment (6-mer frequency, TF over GST control)","1.07 fold enrichment (6-mer frequency, TF over GST control)","1.11 fold enrichment (6-mer frequency, TF over GST control)"
